STK33 inh: inhibitors of human STK33 kinase; ADP-Glo luminescence, MBP substrate; Q9BYT3; 27,000 compounds, 0.44% hits; inhibition, % at 12.5 µM; AID 2322; in the data active = inhibition above about 20%
Target sequence (Q9BYT3 whole entry, looked up): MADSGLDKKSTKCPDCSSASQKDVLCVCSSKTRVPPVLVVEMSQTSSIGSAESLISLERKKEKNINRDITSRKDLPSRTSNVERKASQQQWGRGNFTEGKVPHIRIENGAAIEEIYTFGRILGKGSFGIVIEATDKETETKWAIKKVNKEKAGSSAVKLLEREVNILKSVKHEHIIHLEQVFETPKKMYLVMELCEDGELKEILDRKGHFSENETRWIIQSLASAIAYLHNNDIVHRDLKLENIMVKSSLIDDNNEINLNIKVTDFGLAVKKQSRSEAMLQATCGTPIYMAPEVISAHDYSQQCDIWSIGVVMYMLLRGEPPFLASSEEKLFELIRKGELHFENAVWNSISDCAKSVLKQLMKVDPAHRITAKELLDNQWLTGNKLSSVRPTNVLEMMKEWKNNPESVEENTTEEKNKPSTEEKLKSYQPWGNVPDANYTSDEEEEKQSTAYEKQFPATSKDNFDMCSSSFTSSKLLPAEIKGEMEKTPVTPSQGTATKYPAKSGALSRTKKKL
NOMO-1 viab: STK33 inhibitor candidate reducing NOMO-1 cell viability. NOMO-1 AML viability, CellTiter-Glo luminescence, 72 h. inhibition, % (no concentration beside the values). 37,000 compounds, 7.5% hits; in the data active = inhibition above about 80%
PD-1 reverse act: reversal of PD-1 mediated T-cell inhibition | primary human CD4 T cells, PD-L1 beads, CellTiter-Glo 96 h | activation, % (test concentration not listed) | 29,000 tested, under 10 active | AID 2316; call rule not given here;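 note: 0% = median vehicle wells and 100% = positive control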
An asterisk follows results filed as active; · = not tested or not shown. Many of the other results were omitted from the sample, so hits are more common in it than they were.

SMILES	STK33 inh	NOMO-1 viab	PD-1 reverse act
O=C(CSc1nnc(-c2cccc(Cl)c2)o1)Nc1ccccc1	0.6	5.9	·
C[C@H](CO)N1C[C@H](C)[C@H](CN(C)C(=O)Nc2cccc(F)c2)OCc2cnnn2CCCC1=O	1.7	·	·
C[C@@H]1CN([C@H](C)CO)C(=O)CCCn2cc(nn2)CO[C@@H]1CN(C)C(=O)c1ccc(N2CCN(C)CC2)cc1	2.8	·	·
OC(COc1ccc(Nc2ccccc2)cc1)COc1ccc(Nc2ccccc2)cc1	·	102.7*	2.8
C[C@H]1CN([C@@H](C)CO)C(=O)Cc2cc(NC(=O)Nc3ccc(C(F)(F)F)cc3)ccc2O[C@H]1CN(C)S(C)(=O)=O	0.9	89.7*	·
Cc1cc(C)nc(S/C=C/C(=O)c2ccc(Cl)cc2)n1	·	121.2*	-1.5
C[C@H]1CN([C@@H](C)CO)C(=O)c2cc(NS(=O)(=O)c3ccccc3)ccc2O[C@H]1CN(C)Cc1ccc(Oc2ccccc2)cc1	2.3	53.1	-1.4
C[C@H](CO)N1C[C@H](C)[C@H](CN(C)Cc2ccc(C(F)(F)F)cc2)Oc2ccc(NC(=O)CCC(F)(F)F)cc2CC1=O	1.5	33.6	·
C[C@H](CO)N1C[C@H](C)[C@H](CN(C)Cc2ccc(Oc3ccccc3)cc2)OCc2cn(nn2)CCCC1=O	1.2	·	·
Cc1noc(C)c1NC(=O)N(C)C[C@@H]1Oc2ccc(NC(=O)CCC(F)(F)F)cc2CC(=O)N([C@H](C)CO)C[C@H]1C	-2.2	3.2	0.1
CS(=O)(=O)N(CC(=O)Nc1ccc(C(F)(F)F)cc1)c1ccc(Oc2ccccc2)cc1	-1.8	109.0*	-3.1
C[C@H](CO)N1C[C@H](C)[C@H](CN(C)Cc2ccc(Cl)c(Cl)c2)Oc2c(NC(=O)Nc3ccc(F)cc3)cccc2C1=O	·	98.9*	-3.1
Clc1ccc2ncnc(NCc3ccc4c(c3)OCO4)c2c1	1.3	82.5*	-2.1
C[C@@H]1CN([C@H](C)CO)C(=O)c2cccc(NC(=O)Nc3ccc4c(c3)OCO4)c2O[C@H]1CN(C)Cc1ccc(C(=O)O)cc1	·	-16.7	·
Cc1cc(OCc2nc3ccccc3s2)ccc1NC(=O)Nc1cccc(Cl)c1	-1.6	106.9*	·
C[C@@H]1CN([C@@H](C)CO)C(=O)Cc2cc(NC(=O)Nc3ccc(C(F)(F)F)cc3)ccc2O[C@@H]1CN(C)C(=O)Nc1ccccc1	1.6	111.5*	-2.2
C[C@H](CO)N1C[C@H](C)[C@H](CN(C)Cc2ccc(C(F)(F)F)cc2)Oc2c(NC(=O)C3CCCCC3)cccc2C1=O	·	59.3	·
COc1ccc(S(=O)(=O)N(CC(=O)O)c2ccc(Cl)cc2)cc1	-2.9	-9.3	·
C[C@H](CO)N1C[C@H](C)[C@H](CN(C)S(=O)(=O)c2ccccc2)Oc2c(NC(=O)Nc3ccc4c(c3)OCO4)cccc2C1=O	·	37.8	1.1
O=C(Nc1ccccc1Cl)c1cc2ccccc2cc1O	·	131.6*	-4.4
C[C@@H]1CN([C@@H](C)CO)C(=O)c2cccc(NC(=O)Nc3ccc4c(c3)OCO4)c2O[C@H]1CN(C)C(=O)Nc1ccc2c(c1)OCO2	·	7.8	·
C[C@@H]1CCCCO[C@@H](CN(C)C(=O)C2CCCCC2)[C@@H](C)CN([C@H](C)CO)C(=O)c2cc(NS(=O)(=O)c3ccccc3)ccc2O1	5.7	101.2*	·
COC(=O)c1cc(NC(=O)CN(c2cc(Cl)c(Cl)cc2Cl)S(C)(=O)=O)ccc1Cl	2.0	133.0*	-1.2
O=C(COc1ccc(Cl)c2cccnc12)Nc1cccc([N+](=O)[O-])c1	-2.8	0.7	3.2
COc1ccc(S(=O)(=O)Nc2cccc3c2O[C@@H](CN(C)Cc2ccc(Cl)c(Cl)c2)[C@@H](C)CN([C@H](C)CO)C3=O)cc1	·	114.8*	-3.4
CC(C)(C)c1ccc(C(=O)N2CCCC2)cc1	-0.9	8.7	2.0
CCn1c(SCC(=O)Nc2ccc(Cl)cc2C)nnc1-c1ccncc1	-1.9	4.7	0.6

From PubChem
